This is part of a sample that, as a whole, favours compounds with a hit. Of some 83,000 tested, about 20% had one in any assay.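 Interpretation: 100, growth as untreated; towards 0, rising growth inhibition; 0, no net growth; 0 to -100, cell death. Compounds scoring below 10 were considered active.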 Unmarked numbers belong to inactive results. Activity calls are given as the source filed them.
The compounds below were run on HCT-15 colon (assay: NCI-60 one-dose screen, 48 h (100 = growth as untreated, 0 = no growth, -100 = all killed)). Settings: 10 µM unless noted.
Description: Growth inhibition of the HCT-15 human tumor cell line is measured as a screen for anti-cancer activity. Cells are grown in 96 well plates and exposed to the test compound for 48 hours. Compounds are tested at a single concentration, which is 10^-5 M for most compounds. The reported endpoint is percent growth (GI% or GIPRCNT), where numbers from 0 - 100% represent growth inhibition, and numbers from -100% - 0 represent cell death. For example, a value of 40 represents 60% growth inhibition. A value of 0 means no net growth occurred over the course of the experiment. A value of -40 indicates 40% of cells at the beginning of the experiment died by the end of the experiment. A value of -100 means all cells are dead at the end of the experiment.
NCI-60 Human Tumor Cell Lines Screen was performed using the standard one-dose NCI protocol, which is described in more detail at https://dtp.cancer.gov/discovery_development/nci-60/default.htm.
Compounds with GIPRCNT values below 10 were considered active. Activity score was based on GIPRCNT using the following formula: […]
Score is 0 for GIPRCNT values of 100 or above, 50 for GIPRCNT values of 0, and 100 for GIPRCNT values of -100.
In the case of `Clc1cccc(NCOOC2(OOCNc3cccc(Cl)c3)CCCCC2)c1`, the growth is reported as 70.2%.
Compound `COC(=O)[C@H](Cc1ccccc1)NNC(=O)c1csc([C@@H](C[C@H](C(C)C)N(C)C(=O)[C@@H](NC(=O)[C@H]2CCCCN2C)C2CC2)OC(C)=O)n1` has a growth of 13.9%.
Work on `N/C(=N/N=C/c1ccncc1)N[N+](=O)[O-]` yielded a growth of 97.3%.
`COC(=O)C12CC(NC(=O)c3csc([C@@H](C[C@H](C(C)C)N(C)C(=O)[C@@H](NC(=O)[C@H]4CCCCN4C)C(C)C)OC(C)=O)n3)(C1)C2` was tested, and the growth was 5.8% (active).
With `COc1ccc(/C(C)=C(\c2ccc(OCCN3CCOCC3)cc2)c2ccc(OC(=O)Cc3ccccc3)cc2)cc1` the growth was 98.5%.
`CCOC(=O)[C@@H](C)C[C@H](Cc1ccccc1)NC(=O)c1csc([C@@H](C[C@H](C(C)C)N(C)C(=O)[C@H](CCC(C)C)NC(=O)[C@H]2CCCCN2C)OC(C)=O)n1` gave a growth of 15.2%.
Compound `COC(=O)[C@@H](C)C[C@H](Cc1ccccc1)NC(=O)c1cccc([C@@H](C[C@H](C(C)C)N(C)C(=O)[C@@H](NC(=O)[C@H]2CCCCN2C)C(C)C)OC(C)=O)n1` has a growth of 10.6%.
For `COc1cc([C@@H]2c3cc4c(cc3[C@H](OC(C)=O)[C@H]3COC(=O)[C@H]23)OCO4)cc(OC)c1OC`, the growth was 9.64% (active).
With `CC(=O)O[C@@H]1CC[C@]2(C)[C@H]3CC[C@]4(C)C(=O)CC[C@H]4[C@@H]3C[C@@H]3SC(N)=N[C@@]32C1` the growth was 35.2%.
Compound `O=C(N/N=C/c1ccc(N(CCCl)CCCl)cc1)c1cccc2ccccc12` has a growth of 56.1%.
In the case of `COc1cc(/C=C\c2cc(OC)c(OC)c(OC)c2)cc(N/C=C\C(=O)c2cc(OC)c(OC)c(OC)c2)c1OC`, the growth is reported as 19.6%.
For `CC1=C(CCCNS(C)(=O)=O)C2=C(C)C3(CC3)[C@@](C)(O)C(=O)C2=C1`, the growth was 4.29% (active).
`O=C1C=C(N2C3C4CCC(C4)C32)C(=O)C=C1c1ccccc1` (stereo not given) was tested, and the growth was 82.7%.
For `Nc1c(F)cc(-c2nc3cc(F)ccc3[se]2)cc1Br`, the growth was 18.5%.
With `CCN(CCO)C(Cc1ccccc1)c1ccccc1` (stereo not given) the growth was 94.3%.
Work on `Cc1ccc(S(=O)(=O)F)cc1C(=O)O` yielded a growth of 102%.
`O=C(Nc1ccc([As]=[As]c2ccc(NC(=O)c3ccccc3)cc2)cc1)c1ccccc1` (stereo not given) was tested, and the growth was -79.6% (active).
In the case of `COc1cc(C=Nc2cccc(C(=O)O)c2)ccc1N(CCCl)CCCl`, the growth is reported as 97.8%.
`C/C=C(\C)C(=O)O[C@@H]1C(O)[C@H]2OC(COC(=O)CCC(=O)CCCCCC[C@H](CCCCC)O[C@@H]3OC(C)[C@H](OC(C)=O)C(O)[C@H]3O2)[C@H]1OC(=O)/C=C/c1ccccc1` (stereo not given in full) gave a growth of 13%.
In the case of `CCNc1nc(Cl)nc(NCC)n1`, the growth is reported as 112%.
With `CCCC[C@H](NC(=O)[C@H]1CCCCN1C)C(=O)N(C)[C@H](C[C@@H](OC(C)=O)c1nc(C(=O)N[C@@H](Cc2ccccc2)C[C@H](C)C(=O)OCC)cs1)C(C)C` the growth was 20.4%.
`C/C(CC(C)(C)N1CC1)=N\NC(=O)Nc1cccc2ccccc12` gave a growth of 60.8%.
In the case of `O=C1CNC(c2ccccc2)c2cc(Cl)ccc2N1` (stereo not given), the growth is reported as 105%.
Compound `CCN(CC)CCOC(=O)C(OC(C)C)(c1ccccc1)c1ccccc1` has a growth of 96.4%.
Work on `COc1ccc(C(=O)c2sc3nc4c(cc3c2N)N2CCC4CC2)cc1OC` yielded a growth of 96.4%.
In the case of `C[C@@]12CC[C@@H](O)C[C@@H]1CC[C@H]1[C@H]2CC[C@@]2(C)[C@H](c3ccc(=O)oc3)CC[C@@]12O`, the growth is reported as -79.7% (active).
In the case of `CC(=O)c1ccc(C(=O)NCC2CCC3(CC2)OOC2(CCCCC2)OO3)cc1`, the growth is reported as 82.5%.
For `C/C(=C\c1cc(C(F)(F)F)nn1CCNC(=O)OC(C)(C)C)[C@@H]1C[C@@H]2O[C@]2(C)CCC[C@H](C)[C@H](O)[C@@H](C)C(=O)C(C)(C)[C@@H](O)CC(=O)O1`, the growth was 39.5%.
With `O=C1OCCC1Br` (stereo not given) the growth was 98.7%.
`CC(C)(C)C(=O)OCOP(=O)(NCc1ccccc1)C1CCCN(O)C1=O` (stereo not given) was tested, and the growth was 22.5%.
`CC(=O)O[C@H](C[C@H](C(C)C)N(C)C(=O)[C@@H](NC(=O)[C@H]1CCCCN1C)C(C)(C)C)c1nc(C(=O)N[C@@H](Cc2ccccc2)C[C@H](C)C(=O)O)cs1` was tested, and the growth was 5.59% (active).
`CCOC(=O)[C@@H](C)C[C@H](Cc1ccccc1)NC(=O)c1nc([C@@H](C[C@H](C(C)C)N(C)C(=O)[C@@H](NC(=O)[C@H]2CCCCN2C)C(C)C)OC(C)=O)sc1CCOCc1ccccc1` was tested, and the growth was -30.5% (active).
In the case of `COC(=O)[C@@H](C)C[C@H](Cc1ccccc1)NC(=O)c1csc([C@@H](C[C@H](C(C)C)N(C)C(=O)[C@H](C)NC(=O)[C@H]2CCCN2C)OC(C)=O)n1`, the growth is reported as 57.7%.
For `COc1cccc2c1c(C(=O)c1ccco1)cn2Cc1ccc(F)cc1`, the growth was 103%.
In the case of `CN(C)C(=O)Oc1ccc(Br)cc1`, the growth is reported as 105%.
In the case of `O=C(c1cccc(O)c1O)c1cn(Cc2ccc(F)cc2)c2cccc(O)c12`, the growth is reported as 27.8%.
With `Cn1cc(-c2csc(-c3cn(CCCCN4CCCCC4)c4ccc(F)cc34)n2)c2cccnc21` the growth was 76%.
In the case of `O=C([O][Hg][CH2]C1OCCOC1[CH2][Hg][O]C(=O)c1ccccc1)c1ccccc1` (stereo not given), the growth is reported as -79.5% (active).
With `O=C(N/N=C\c1ccc(N(CCCl)CCCl)cc1Cl)c1cccnc1` the growth was 79.9%.
In the case of `COc1ccc([As]=[As]c2ccc(OC)c(NCS(=O)(=O)O)c2)cc1NCS(=O)(=O)O` (stereo not given), the growth is reported as -72.2% (active).

— PubChem BioAssay (NCI)
